# Results from PubChem BioAssay (NCATS).
# Records with an inconclusive call do not appear. Entries that show only a call come without a potency. Calls of active or inactive are those of the source. Calls come from the whole dose curve; as a rule, active = well fitted inhibition curve with a large enough effect; inconclusive = small, poorly fitted or top-dose-only effect; inactive = no such curve, though single readings can be large or run the other way.
# Molecular target: Furin (Homo sapiens) (UniProt P09958)
# Assay: Furin counterscreen qHTS for Zika virus inhibitors (AID 1347149); note: nearly all actives have a fitted effect of over 70% in size; note: potency is the fitted concentration of half-maximal effect
# Settings: furin enzymatic counterscreen, fluorogenic substrate; series mostly up to 114 µM
# In short: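 Fluorogenic cleavage of BOC-RVRR-AMC (2 microM final, Km ~15 µM) was monitored (ex 340, em 450 nm) at 37C after 15 min RT preincubation of 5 nM furin with compounds in HEPES pH 7.0 buffer with CaCl2 and Triton X-100. Percent inhibition was fitted to a 4-parameter Hill curve.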
# Furin (Homo sapiens), sequence (P09958 whole entry, looked up): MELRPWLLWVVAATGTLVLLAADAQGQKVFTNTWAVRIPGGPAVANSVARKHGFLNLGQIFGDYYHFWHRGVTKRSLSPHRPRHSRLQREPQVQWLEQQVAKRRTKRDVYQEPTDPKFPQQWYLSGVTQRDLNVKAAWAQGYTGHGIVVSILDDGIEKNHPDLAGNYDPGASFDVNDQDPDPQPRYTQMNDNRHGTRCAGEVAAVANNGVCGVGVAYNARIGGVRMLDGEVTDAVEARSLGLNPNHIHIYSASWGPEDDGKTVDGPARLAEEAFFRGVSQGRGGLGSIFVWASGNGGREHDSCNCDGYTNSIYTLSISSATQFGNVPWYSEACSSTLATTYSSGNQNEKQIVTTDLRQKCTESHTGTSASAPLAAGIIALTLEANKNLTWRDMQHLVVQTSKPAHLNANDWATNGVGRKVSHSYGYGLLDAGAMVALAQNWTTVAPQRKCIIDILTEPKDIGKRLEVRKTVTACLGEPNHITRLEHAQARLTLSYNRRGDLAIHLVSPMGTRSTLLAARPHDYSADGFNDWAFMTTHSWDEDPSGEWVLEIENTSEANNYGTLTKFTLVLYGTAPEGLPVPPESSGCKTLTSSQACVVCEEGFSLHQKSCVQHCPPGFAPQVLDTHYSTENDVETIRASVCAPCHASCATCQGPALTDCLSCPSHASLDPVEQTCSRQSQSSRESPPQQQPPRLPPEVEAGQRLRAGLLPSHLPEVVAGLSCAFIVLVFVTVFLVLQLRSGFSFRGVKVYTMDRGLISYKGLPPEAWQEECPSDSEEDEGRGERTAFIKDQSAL
row,Compound,Potency
1,O=C1OC(c2ccc(O)c(S(=O)(=O)O)c2)(c2ccc(O)c(S(=O)(=O)O)c2)c2c(Br)c(Br)c(Br)c(Br)c21,inactive
2,O=C(Nc1ccc(Br)cc1)c1cc(Br)cc(Br)c1O,27.1 µM (active)
3,O=c1oc2ccccc2c(O)c1Cc1c(O)c2ccccc2oc1=O,inactive

# System: Zika virus NS2B-NS3 protease (unlinked)
# Assay: Optimization of GU AMC qHTS for Zika virus inhibitors: Unlinked NS2B-NS3 protease assay (AID 1347151); note: nearly all actives have a fitted effect of over 80% in size
# Settings: recombinant ZIKV NS2B-NS3 protease, fluorogenic AMC substrate; series mostly up to 52.5 µM
# In short: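 Unlinked protease (25 nM final); buffer 10 mM Tris-HCl pH 8.0 + 0.01% Tween 20; AMC substrate; 15 min RT, dark; Δfluorescence normalized to no-inhibitor/no-enzyme controls; 4-parameter Hill fit.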
row,Compound,outcome
1,O=c1[nH]oc2c1CCNC2,inactive
2,O=P1(N(CCCl)CCCl)NCCCO1 (stereo not given),inactive
3,CC(NC(C)(C)C)C(=O)c1cccc(Cl)c1 (stereo not given),inactive
4,C=C(C)[C@H]1CN[C@H](C(=O)O)[C@H]1CC(=O)O,inactive
5,NCCc1ccc(O)cc1,inactive
6,CN1C(=O)CCS(=O)(=O)C1c1ccc(Cl)cc1 (stereo not given),inactive
7,CC(C)(C)NCC(O)c1ccccc1Cl (stereo not given),inactive
8,Cc1ncsc1CCCl,inactive
9,CC(C)c1cccc(C(C)C)c1O,inactive
10,CCC1(c2ccc(N)cc2)CCC(=O)NC1=O (stereo not given),inactive
11,CCCCCN(C)CCC(O)(P(=O)(O)O)P(=O)(O)O,inactive
12,CC(C)N(CCC(C(N)=O)(c1ccccc1)c1ccccn1)C(C)C (stereo not given),inactive
